Inconclusive results are not listed. A call without a number means that no potency is given here. Calls of active or inactive are those of the source. Calls follow the shape of the full dose curve.
Molecular target: Nucleoprotein (Lymphocytic choriomeningitis virus (strain Armstrong)) (UniProt P09992)
Test: qHTS for Inhibitors of the Functional Ribonucleoprotein Complex (vRNP) of Lymphocytic Choriomeningitis Arenaviruses (LCMV): LCMV Primary Screen - GLuc reporter signal (AID 1347086); also: nearly all actives have a fitted effect of over 70% in size
Settings: LCMV minigenome vRNP cell assay, Gaussia luciferase reporter; series mostly up to 57.5 µM

Nucleoprotein (Lymphocytic choriomeningitis virus (strain Armstrong)), sequence (P09992 whole entry, looked up): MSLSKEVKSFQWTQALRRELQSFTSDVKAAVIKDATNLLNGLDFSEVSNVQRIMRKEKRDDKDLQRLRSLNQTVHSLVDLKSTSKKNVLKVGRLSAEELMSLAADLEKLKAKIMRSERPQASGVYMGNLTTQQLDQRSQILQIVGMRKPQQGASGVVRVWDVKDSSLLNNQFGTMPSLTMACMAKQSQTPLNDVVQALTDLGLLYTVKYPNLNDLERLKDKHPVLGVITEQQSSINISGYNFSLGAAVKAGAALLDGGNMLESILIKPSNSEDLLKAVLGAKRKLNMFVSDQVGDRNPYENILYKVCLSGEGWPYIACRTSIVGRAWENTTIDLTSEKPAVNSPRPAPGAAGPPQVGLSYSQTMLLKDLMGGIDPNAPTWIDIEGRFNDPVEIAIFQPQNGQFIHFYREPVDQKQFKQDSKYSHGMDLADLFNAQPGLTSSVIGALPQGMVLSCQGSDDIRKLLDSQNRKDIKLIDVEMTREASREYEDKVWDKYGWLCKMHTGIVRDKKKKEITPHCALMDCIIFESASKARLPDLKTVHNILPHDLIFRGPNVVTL

Structure (SMILES) | Potency
O[C@H]1[C@H]2[C@H](O)CCCN2C[C@H]1O | inactive
CN[C@H]1C[C@@H](N)[C@H](O)[C@@H](O[C@@H]2O[C@H](CO)[C@H](O)[C@@H]3OC4(O[C@H]23)O[C@H](C(N)CO)[C@H](O)[C@H](O)[C@H]4O)[C@@H]1O (some centres undefined) | inactive
COc1ccc2c(c1O)-c1cccc3c1[C@@H](C2)N(C)CC3 | inactive
C[C@@H]1O[C@H](C[N+](C)(C)C)CS1 | inactive
C[CH2][Hg][S]c1ccccc1C(=O)O | inactive
CCCN(CCC)CCc1c[nH]c2ccc(C(N)=O)cc12 | inactive
COC1=CC=C2[C@H]3Cc4ccc(OC)c5c4[C@@]2(CCN3C)[C@H]1O5 | inactive
CN(N=O)c1ccc(O)c(O)c1 | inactive
CC1OC1P(=O)(O)O (centres undefined) | inactive
C/C(O)=C(\C#N)C(=O)Nc1cc(Br)ccc1Br | inactive
CC(C)CC(NP(=O)(O)O[C@@H]1O[C@@H](C)[C@H](O)[C@@H](O)[C@H]1O)C(=O)NC(Cc1c[nH]c2ccccc12)C(=O)O (some centres undefined) | inactive
O=c1c2ccccc2[se]n1-c1ccccc1 | inactive
NC(=O)c1cc(N2CC2)c([N+](=O)[O-])cc1[N+](=O)[O-] | inactive
O=P(O)(O)C(Cl)(Cl)P(=O)(O)O | inactive
C[Se]C[C@H](N)C(=O)O | inactive
CCN(CC)c1ncnc2c1ncn2[C@@H]1O[C@H](COP(=O)(O)OP(=O)(O)C(Br)(Br)P(=O)(O)O)[C@@H](O)[C@H]1O | inactive
NC(N)=NOCC[C@H](N)C(=O)O | inactive

Structure (SMILES) | Potency
N[C@@H](CCl)C(=O)O | inactive
C=CCN(C1=NCCN1)c1c(Cl)cccc1Cl | inactive
C[C@@H]1[C@@H]2Cc3ccc(O)cc3[C@@]1(C)CCN2CC1CC1 | inactive
CN(N=O)c1cc(O)ccc1O | inactive
N#C/C(=C/c1ccc(O)c(O)c1)C(N)=S | inactive
CC1=C2C[C@H]3[C@@H](CC=C4C[C@@H](O)CC[C@@]43C)[C@@H]2CC[C@]12O[C@@H]1C[C@H](C)CN[C@H]1[C@H]2C | inactive
O=C/C=C/c1ccccc1 | inactive
CCN(CCCl)Cc1ccccc1Br | inactive
C=CCN1CCc2cccc3c2[C@H]1Cc1ccc(O)c(O)c1-3 | inactive
CN1[C@H]2CC[C@@H]1[C@@H](C(=O)O)[C@@H](OC(=O)c1ccccc1)C2 | inactive
CN(C)[C@@H]1C(=O)C(C(N)=O)=C(O)[C@@]2(O)C(=O)C3=C(O)c4c(O)ccc(Cl)c4[C@@](C)(O)[C@H]3C[C@@H]12 | inactive
CC(C)[C@@]1(NC(=O)[C@@H]2C[C@@H]3c4cccc5[nH]cc(c45)C[C@H]3N(C)C2)O[C@@]2(O)[C@@H]3CCCN3C(=O)[C@H](Cc3ccccc3)N2C1=O | inactive
COc1cc(CC(C)N)c(OC)cc1I (centres undefined) | inactive
C[N+]1(C)CCC(OC(=O)C(c2ccccc2)c2ccccc2)CC1 | inactive
C[N+]1(C)[C@@H]2CC(OC(=O)[C@H](CO)c3ccccc3)C[C@H]1[C@H]1O[C@@H]12 (some centres undefined) | inactive
C[C@]12C=CC(=O)C=C1CC[C@@H]1[C@@H]2CC[C@]2(C)OC(=O)CC[C@@H]12 | inactive
C=CCN1CC[C@]23c4c5ccc(O)c4O[C@H]2/C(=N/NC(=O)c2ccccc2)CC[C@@]3(O)[C@H]1C5 | inactive
